Results as given in the supplement of paper PMC11732987, “Enantioselective OTUD7B fragment discovery through chemoproteomics screening and high-throughput optimisation” (Communications Chemistry, 2025).

How the values were obtained:
Assay in all cases: log2 ratio of Biotin-Ahx-Ub-VS probe labelling (fragment/DMSO); higher = less target engagement (more negative = stronger competition), active = hit call of the paper (q ≤ 0.05, log2 ratio ≤ -1)
Details in all cases: compound concentration: 200 uM; treatment time: 3 h
USP42 = target: T1, USP42 (UniProt Q9H9J4)
T1 sequence (whole entry): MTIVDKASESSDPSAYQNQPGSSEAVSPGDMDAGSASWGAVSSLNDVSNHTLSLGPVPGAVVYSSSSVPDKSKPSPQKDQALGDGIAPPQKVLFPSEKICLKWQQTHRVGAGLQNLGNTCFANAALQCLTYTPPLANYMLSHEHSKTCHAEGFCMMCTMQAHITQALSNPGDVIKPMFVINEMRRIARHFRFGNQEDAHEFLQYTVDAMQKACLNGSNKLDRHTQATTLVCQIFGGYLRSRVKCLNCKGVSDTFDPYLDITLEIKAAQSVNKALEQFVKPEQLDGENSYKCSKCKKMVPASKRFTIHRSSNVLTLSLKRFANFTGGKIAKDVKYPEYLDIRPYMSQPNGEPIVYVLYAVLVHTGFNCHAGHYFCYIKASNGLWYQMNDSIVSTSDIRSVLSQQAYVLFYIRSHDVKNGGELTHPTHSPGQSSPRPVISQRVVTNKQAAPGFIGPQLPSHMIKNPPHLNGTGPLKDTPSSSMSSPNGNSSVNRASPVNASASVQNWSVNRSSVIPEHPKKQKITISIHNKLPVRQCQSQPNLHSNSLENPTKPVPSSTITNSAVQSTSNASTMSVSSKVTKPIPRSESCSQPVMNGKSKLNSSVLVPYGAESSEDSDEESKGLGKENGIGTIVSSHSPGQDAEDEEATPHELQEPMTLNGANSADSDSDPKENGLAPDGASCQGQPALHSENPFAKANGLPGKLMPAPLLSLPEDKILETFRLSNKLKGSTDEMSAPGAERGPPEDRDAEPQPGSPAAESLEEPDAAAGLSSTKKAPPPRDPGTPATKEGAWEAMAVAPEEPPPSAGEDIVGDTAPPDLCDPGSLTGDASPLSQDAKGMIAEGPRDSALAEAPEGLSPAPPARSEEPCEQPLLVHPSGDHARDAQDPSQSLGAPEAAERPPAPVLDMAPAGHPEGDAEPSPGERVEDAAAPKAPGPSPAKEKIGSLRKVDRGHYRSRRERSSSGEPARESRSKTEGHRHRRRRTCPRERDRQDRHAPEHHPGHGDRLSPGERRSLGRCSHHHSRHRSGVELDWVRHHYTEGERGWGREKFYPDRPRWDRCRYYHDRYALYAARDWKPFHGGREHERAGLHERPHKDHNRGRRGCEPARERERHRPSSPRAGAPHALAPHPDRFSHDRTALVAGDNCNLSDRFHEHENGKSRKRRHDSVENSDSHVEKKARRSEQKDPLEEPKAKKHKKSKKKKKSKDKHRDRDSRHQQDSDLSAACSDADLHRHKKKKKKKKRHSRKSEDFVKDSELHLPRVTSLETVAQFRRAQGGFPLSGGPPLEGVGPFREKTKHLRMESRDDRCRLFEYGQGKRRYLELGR
How it was run: (§1)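 Fragment (200 µM) or vehicle was incubated for 3 h with triplicate HEK293T lysate samples of 495 µg, which were then treated with Biotin-Ahx-Ub-VS at 0.5 µM final for 1 h. Labelled DUBs were enriched on NeutrAvidin, digested with LysC and trypsin, and analysed by diaPASEF LC-MS/MS. Values are average log2 fragment/vehicle ratios from an unpaired t-test on global-median-normalised Spectronaut label-free quantities, using proteins with ≥2 unique peptides.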

USP46 = USP46 (UniProt P62068)
How it was run: as §1

USP47 = target: T2, USP47 (UniProt Q96K76)
T2 sequence (whole entry): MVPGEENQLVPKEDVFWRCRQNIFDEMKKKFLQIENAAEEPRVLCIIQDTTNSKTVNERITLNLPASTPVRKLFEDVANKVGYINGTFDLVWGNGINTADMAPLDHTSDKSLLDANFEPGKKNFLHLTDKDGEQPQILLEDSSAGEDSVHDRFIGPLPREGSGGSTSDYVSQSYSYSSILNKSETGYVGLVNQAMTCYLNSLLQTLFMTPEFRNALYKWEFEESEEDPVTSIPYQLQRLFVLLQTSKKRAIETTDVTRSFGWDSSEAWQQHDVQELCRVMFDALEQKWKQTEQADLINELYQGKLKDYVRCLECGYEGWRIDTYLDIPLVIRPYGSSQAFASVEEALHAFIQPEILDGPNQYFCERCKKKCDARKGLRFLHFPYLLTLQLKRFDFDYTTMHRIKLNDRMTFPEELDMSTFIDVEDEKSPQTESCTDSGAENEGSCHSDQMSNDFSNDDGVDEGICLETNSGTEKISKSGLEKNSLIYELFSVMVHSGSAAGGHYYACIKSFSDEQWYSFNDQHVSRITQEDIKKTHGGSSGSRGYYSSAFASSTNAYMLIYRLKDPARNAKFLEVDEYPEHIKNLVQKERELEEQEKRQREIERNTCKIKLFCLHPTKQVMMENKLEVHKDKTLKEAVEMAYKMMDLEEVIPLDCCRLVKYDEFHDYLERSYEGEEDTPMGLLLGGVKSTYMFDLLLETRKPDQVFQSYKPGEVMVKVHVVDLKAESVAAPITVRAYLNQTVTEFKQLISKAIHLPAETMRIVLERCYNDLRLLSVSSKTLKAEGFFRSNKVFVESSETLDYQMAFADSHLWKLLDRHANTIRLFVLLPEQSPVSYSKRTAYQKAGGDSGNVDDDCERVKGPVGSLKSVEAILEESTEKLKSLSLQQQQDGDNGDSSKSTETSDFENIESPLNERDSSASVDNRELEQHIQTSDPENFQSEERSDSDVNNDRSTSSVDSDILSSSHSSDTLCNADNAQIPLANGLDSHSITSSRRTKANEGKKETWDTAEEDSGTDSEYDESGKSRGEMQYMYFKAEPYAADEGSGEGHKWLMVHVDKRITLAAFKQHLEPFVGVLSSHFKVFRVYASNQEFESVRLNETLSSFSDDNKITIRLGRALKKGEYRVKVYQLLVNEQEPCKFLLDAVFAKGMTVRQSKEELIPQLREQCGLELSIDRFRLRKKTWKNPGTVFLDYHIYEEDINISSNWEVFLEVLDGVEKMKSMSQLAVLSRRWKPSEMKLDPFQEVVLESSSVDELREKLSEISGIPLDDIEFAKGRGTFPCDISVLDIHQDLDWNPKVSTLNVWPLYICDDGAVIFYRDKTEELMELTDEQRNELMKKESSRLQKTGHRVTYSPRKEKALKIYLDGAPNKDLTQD
How it was run: as §1

USP48 = target: T3, USP48 (UniProt Q86UV5)
T3 sequence (whole entry): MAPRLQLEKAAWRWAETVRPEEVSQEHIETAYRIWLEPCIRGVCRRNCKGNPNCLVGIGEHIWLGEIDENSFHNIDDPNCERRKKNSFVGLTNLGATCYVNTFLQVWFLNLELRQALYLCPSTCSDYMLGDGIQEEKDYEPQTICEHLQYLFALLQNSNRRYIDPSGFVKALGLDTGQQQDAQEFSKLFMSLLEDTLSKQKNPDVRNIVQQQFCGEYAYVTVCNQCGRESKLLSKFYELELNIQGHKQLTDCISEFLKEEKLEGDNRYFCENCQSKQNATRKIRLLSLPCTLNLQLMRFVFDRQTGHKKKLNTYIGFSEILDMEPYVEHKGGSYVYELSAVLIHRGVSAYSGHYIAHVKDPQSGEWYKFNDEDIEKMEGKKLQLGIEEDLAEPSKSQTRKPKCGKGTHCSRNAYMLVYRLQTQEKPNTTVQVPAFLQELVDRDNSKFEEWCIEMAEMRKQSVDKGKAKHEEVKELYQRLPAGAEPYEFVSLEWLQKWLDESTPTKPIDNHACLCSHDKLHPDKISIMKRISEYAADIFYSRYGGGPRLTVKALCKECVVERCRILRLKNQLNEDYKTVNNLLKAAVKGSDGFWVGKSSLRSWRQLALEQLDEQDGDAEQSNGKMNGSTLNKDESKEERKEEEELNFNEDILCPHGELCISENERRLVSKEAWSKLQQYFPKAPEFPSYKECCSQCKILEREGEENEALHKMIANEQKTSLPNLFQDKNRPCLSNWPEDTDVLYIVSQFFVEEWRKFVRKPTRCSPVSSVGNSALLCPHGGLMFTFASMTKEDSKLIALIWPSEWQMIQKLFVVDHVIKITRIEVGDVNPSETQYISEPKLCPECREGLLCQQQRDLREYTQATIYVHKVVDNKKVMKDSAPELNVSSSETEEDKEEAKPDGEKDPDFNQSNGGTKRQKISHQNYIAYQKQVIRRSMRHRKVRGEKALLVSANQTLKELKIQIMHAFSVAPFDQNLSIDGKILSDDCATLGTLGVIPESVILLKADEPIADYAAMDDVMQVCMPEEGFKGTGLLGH
How it was run: as §1

USP5 = target: T4, USP5 (UniProt P45974)
T4 sequence (whole entry): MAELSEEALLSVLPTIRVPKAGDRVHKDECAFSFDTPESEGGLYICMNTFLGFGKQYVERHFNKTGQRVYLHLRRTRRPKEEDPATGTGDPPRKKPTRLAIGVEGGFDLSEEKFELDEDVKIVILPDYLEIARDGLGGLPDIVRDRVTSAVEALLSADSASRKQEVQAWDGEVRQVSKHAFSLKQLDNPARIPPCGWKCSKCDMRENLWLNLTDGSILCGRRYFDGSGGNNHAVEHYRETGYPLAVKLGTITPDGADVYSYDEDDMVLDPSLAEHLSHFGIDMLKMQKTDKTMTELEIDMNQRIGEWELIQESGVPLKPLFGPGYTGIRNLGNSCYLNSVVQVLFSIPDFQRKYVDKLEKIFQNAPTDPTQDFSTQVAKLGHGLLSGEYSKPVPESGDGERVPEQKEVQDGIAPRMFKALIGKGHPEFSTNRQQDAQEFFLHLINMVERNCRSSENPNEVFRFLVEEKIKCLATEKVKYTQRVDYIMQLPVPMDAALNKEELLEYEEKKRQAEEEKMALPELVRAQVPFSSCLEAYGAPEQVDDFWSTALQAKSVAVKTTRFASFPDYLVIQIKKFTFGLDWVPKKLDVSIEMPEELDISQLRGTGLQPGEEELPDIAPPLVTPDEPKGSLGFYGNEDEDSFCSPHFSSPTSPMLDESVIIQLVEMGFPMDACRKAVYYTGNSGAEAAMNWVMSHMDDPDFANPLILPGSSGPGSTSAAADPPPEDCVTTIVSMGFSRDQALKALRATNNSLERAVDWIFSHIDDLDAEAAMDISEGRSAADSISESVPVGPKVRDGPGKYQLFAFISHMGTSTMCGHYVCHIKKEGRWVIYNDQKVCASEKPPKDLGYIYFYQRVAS
How it was run: as §1

USP54 = USP54 (UniProt Q70EL1)
How it was run: as §1

USP7 = USP7 (UniProt Q93009)
How it was run: as §1

USP8 = target: T5, USP8 (UniProt P40818)
T5 sequence (whole entry): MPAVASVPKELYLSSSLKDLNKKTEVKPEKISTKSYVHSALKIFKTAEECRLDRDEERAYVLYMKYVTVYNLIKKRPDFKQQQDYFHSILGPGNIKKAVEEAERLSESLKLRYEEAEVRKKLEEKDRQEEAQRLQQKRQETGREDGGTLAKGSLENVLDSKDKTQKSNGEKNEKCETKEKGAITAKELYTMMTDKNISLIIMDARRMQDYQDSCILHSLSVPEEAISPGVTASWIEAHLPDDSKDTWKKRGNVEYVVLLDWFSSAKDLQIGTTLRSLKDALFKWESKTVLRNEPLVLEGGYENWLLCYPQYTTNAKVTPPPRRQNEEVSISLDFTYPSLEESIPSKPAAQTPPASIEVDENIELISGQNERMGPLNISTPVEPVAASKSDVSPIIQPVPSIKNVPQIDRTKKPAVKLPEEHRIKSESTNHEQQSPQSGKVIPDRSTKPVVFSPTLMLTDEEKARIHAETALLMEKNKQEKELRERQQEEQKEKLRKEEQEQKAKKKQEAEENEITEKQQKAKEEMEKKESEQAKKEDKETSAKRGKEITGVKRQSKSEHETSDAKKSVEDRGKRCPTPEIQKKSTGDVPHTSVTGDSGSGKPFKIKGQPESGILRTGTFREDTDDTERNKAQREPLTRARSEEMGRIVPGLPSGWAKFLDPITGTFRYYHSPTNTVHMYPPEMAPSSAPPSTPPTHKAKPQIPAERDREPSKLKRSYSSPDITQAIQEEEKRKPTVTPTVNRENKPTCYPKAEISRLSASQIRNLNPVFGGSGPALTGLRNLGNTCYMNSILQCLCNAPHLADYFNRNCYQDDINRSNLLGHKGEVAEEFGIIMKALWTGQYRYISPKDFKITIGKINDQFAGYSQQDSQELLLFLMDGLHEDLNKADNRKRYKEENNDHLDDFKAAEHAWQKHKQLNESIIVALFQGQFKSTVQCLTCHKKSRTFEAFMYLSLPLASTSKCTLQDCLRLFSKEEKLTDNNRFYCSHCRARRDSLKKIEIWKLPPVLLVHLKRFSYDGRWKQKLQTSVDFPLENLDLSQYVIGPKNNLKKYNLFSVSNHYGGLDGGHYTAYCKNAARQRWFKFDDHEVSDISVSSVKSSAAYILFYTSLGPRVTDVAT
How it was run: as §1

USP9X = USP9X (UniProt Q93008)
How it was run: as §1

UniProt O00487 = target: UniProt O00487
How it was run: as §1

Measured: log2 ratio of Biotin-Ahx-Ub-VS probe labelling

Chain of UniProt O00487 (O00487 whole entry): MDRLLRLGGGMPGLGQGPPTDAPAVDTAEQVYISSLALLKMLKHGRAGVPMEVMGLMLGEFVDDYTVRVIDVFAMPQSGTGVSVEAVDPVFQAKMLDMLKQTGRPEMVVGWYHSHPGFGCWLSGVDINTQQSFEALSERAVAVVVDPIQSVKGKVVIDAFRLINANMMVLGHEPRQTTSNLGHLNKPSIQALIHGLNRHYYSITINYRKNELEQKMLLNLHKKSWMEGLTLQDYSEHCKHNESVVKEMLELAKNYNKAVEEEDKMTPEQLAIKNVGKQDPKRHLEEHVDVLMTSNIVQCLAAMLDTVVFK
Chain of USP7 (Q93009 whole entry, looked up): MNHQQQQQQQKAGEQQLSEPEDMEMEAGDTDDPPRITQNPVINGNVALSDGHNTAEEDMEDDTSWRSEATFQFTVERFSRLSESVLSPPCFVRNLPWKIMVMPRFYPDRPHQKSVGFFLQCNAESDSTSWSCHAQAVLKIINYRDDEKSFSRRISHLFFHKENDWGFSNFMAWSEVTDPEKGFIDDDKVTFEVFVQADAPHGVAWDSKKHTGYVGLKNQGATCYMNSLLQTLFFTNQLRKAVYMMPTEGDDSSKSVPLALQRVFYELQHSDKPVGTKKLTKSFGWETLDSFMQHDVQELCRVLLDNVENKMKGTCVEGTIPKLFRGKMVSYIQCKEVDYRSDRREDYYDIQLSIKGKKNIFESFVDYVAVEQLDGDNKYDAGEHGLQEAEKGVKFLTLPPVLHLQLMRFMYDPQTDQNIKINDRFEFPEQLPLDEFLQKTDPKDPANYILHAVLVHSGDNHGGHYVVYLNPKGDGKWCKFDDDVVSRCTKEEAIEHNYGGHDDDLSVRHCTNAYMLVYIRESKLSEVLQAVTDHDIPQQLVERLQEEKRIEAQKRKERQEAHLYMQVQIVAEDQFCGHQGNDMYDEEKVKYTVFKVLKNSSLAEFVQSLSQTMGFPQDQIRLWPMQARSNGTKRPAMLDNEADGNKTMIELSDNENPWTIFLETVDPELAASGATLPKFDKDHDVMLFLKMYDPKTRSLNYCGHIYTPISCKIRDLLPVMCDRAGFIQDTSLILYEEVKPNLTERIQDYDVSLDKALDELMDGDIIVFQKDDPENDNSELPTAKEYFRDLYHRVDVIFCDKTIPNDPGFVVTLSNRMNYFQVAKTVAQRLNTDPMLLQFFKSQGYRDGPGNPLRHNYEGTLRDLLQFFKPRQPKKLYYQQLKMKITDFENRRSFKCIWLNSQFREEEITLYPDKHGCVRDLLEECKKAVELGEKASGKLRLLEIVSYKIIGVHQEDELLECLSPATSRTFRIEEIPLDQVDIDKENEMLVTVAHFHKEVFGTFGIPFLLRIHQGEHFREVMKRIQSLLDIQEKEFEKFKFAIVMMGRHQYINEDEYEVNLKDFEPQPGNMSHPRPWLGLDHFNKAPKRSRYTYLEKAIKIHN
Chain of USP46 (P62068 whole entry): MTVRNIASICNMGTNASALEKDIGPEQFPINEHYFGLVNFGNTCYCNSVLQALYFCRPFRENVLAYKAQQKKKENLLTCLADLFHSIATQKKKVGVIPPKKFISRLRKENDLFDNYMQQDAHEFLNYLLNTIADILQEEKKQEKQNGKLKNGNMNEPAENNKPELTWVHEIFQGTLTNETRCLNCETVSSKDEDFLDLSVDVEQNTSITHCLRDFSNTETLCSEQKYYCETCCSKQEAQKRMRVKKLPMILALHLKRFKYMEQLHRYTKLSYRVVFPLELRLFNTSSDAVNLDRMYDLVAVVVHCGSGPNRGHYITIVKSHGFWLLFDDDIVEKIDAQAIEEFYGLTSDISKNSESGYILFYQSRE
Chain of USP54 (Q70EL1 whole entry): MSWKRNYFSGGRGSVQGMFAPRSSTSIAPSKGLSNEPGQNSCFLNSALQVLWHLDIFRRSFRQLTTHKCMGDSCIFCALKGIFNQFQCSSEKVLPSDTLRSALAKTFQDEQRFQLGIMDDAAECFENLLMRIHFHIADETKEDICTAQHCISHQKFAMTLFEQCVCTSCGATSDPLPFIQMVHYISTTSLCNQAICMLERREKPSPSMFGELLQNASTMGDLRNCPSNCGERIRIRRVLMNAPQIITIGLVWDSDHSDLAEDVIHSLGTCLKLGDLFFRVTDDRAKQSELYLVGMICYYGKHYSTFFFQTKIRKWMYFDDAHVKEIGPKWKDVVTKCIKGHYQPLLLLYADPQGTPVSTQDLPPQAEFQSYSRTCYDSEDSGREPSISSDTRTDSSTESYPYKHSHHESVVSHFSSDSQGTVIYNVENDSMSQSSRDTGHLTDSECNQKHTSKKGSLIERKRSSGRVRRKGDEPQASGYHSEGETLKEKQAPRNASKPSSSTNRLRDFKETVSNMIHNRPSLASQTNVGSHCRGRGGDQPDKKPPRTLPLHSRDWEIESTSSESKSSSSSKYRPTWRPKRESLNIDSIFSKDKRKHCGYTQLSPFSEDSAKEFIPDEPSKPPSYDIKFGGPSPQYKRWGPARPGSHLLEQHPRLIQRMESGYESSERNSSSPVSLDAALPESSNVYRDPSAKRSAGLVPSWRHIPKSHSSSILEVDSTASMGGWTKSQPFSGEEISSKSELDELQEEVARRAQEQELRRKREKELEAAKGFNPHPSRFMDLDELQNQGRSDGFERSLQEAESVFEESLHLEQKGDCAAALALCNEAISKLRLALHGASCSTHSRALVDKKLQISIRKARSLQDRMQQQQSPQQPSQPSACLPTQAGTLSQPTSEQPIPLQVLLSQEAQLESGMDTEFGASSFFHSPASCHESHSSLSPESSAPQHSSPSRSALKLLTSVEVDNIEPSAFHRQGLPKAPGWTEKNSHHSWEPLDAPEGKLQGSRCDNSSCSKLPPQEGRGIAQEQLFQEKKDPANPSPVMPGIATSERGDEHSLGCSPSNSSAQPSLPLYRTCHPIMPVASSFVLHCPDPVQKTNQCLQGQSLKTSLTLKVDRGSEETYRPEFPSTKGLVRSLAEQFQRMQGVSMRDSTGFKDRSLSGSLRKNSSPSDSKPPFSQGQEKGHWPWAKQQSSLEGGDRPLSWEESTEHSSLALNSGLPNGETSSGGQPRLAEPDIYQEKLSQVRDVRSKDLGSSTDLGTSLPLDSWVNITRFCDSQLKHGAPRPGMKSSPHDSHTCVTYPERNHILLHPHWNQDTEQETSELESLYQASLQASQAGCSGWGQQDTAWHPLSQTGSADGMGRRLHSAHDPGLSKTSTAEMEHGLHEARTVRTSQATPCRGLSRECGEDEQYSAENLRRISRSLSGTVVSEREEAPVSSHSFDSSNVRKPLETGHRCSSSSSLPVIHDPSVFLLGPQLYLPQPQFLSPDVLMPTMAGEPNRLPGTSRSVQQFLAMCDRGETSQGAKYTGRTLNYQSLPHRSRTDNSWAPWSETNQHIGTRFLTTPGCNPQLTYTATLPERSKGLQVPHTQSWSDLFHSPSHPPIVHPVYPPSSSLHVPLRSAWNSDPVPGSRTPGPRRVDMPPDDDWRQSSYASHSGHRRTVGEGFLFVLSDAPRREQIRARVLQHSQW

Cl.O=C(CCl)NC1(c2ncccn2)CCC1
inactive: USP42 0.259 | USP46 0.267 | USP47 -0.186 | USP48 -0.0959 | USP5 -0.174 | USP54 -0.292 | USP7 -0.0088 | USP8 -0.47 | USP9X 0.117 | UniProt O00487 0.0465
